Results taken from PubChem BioAssay AID449762 (Southern Research Specialized Biocontainment Screening …, 2010).
Several values for one entry are separate records, joined by “and”; a condition that tells them apart may be missing. Identical values can stand only once. About 1,900 (0.58%) of roughly 330,000 compounds were called active. Not shown: some 4% with an inconclusive outcome. Cut-off read from the data, not from the text of the source: inconclusive = inhibition above about 70% without an active follow-up result; inactive = below that. A selection follows. Potency and affinity values are given separately.

Experiment: M. tuberculosis growth inhibition, HTS (AID 449762);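 note: bacterial growth assessed after seven days of incubation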
Details: M. tuberculosis H37Rv growth inhibition, 7H9 media; at 25 µM; active compounds read high

SMILES | inhibition
COc1ccc2noc3c2c1C(=O)c1ccccc1-3 | 38.9% (inactive)
CCOc1ccc2noc3c2c1C(=O)c1ccccc1-3 | 6.97% (inactive)
NC(=O)COc1ncnc2scc(-c3ccc(F)cc3)c12 | -9.11% (inactive)
c1ccc(-c2nccc(-c3ccc(-n4cnc5ccccc54)cc3)n2)cc1 | 16% (inactive)
c1ccc2c(c1)ncn2-c1ccc(-c2ccnc(-c3ccncc3)n2)cc1 | -0.53% (inactive)
CCN(CC)S(=O)(=O)c1cccc(C(=O)NCCCn2ccnc2)c1 | 3.66% (inactive)
CN1CCc2cccc3c2[C@H]1Cc1ccc(O)c(O)c1-3 | 29.9% (inactive) and 14.3% (inactive) and 5.91% (inactive)
CN1CCc2cccc3c2C1Cc1ccc(O)c(O)c1-3 (configuration not stated) | 35.5% (inactive)
COCCCNc1ncnc2sc3c(c12)CCC(C)C3 (configuration not stated) | 13.1% (inactive)
CC1CCc2c(sc3ncnc(NCCN4CCOCC4)c23)C1 (configuration not stated) | 1.22% (inactive)
COc1cc(C)cc(CN2CC=C(c3ccccc3)CC2)c1O | 4.09% (inactive)
Cn1nc(C(=O)NCC(c2cccs2)N2CCOCC2)c2ccccc2c1=O (configuration not stated) | -7.54% (inactive)
CCc1c(C)nc2cc(-c3cc(OC)cc(OC)c3)nn2c1N1CCN(CCN2CCOCC2)CC1 | -1.99% (inactive)
CCOCCN1CCN(c2c(C)c(C)nc3cc(-c4cc(OC)cc(OC)c4)nn23)CC1 | -16.2% (inactive)
COc1ccc(OC)c(NC(=O)c2ccc(S(=O)(=O)N3CCN(C)CC3)cc2)c1 | -1.22% (inactive)
Cc1ccc(CNS(=O)(=O)c2ccc(-n3cnnn3)c(C)c2)cc1 | 5.67% (inactive)
COc1cccc(-c2c(-c3cc(OC)cc(OC)c3)n(C)c3ccc(-c4cnc(N5CCOCC5)nc4)cc23)c1 | 6.76% (inactive)
COc1cc(OC)cc(-c2c(C#Cc3ccsc3)c3cc(-c4ccc(CN5CCOCC5)cc4)ccc3n2C)c1 | 1.54% (inactive)
COc1ccc(NS(=O)(=O)c2cccc(C(=O)N3CCN(Cc4ccc5c(c4)OCO5)CC3)c2)cc1 | 12.7% (inactive)
O=Cc1cn(-c2ccccc2)nc1-c1cccnc1 | -1.66% (inactive)
O=C(/C=C/c1cn(-c2ccccc2)nc1-c1cccnc1)N1CCCCC1 | -0.1% (inactive)
Cc1nc2c(-c3ccccc3)c(C)nn2c(C)c1CCC(=O)N1CCC2(CC1)OCCO2 | 8.75% (inactive)
COc1cc(/C=C/C(=O)OCC(=O)NCCc2ccccc2)ccc1OC(F)F | -11.9% (inactive)

SMILES | inhibition
N#C/C(=C/c1ccc(Sc2nc3ccccc3[nH]2)o1)c1cccc(F)c1 | 3% (inactive)
N#C/C(=C\c1ccc(Sc2nc3ccccc3[nH]2)o1)c1ccccc1 | -1.33% (inactive)
CCOC(=O)Cn1nc(C)n(-c2ccccc2)c1=O | -8.51% (inactive)
CN(C)c1ncnc2c1ncn2C1OC(CO)C(O)C1O (configuration not stated) | -4.17% (inactive)
C[C@H](Cc1ccccc1)Nc1ncnc2c1ncn2[C@@H]1O[C@H](CO)[C@@H](O)[C@H]1O | -4.76% (inactive)
CCOc1ccccc1-n1nnnc1SCC(=O)OC | 3.09% (inactive)
Cc1cc(C)n2c(Br)c(CN3CCCC(C)C3)nc2n1 (configuration not stated) | -0.64% (inactive)
Clc1ccc(CN2C3=NCCN3c3ccccc32)cc1Cl | -11.7% (inactive)
CCOc1cccc(-c2c(C(=O)N/N=C/c3sccc3C)nnn2-c2nonc2N)c1 | 3.18% (inactive)
O=C(CSc1nc2ncccc2[nH]1)Nc1ccc2c(c1)OCO2 | -7.9% (inactive)
CCc1ccc(NC(=O)CSc2nc3ncc(Br)cc3[nH]2)cc1 | 49.8% (inactive)
N#Cc1ccccc1OCc1cccc(S(=O)(=O)N2CCOCC2)c1 | -6.86% (inactive)
OCCN(CC#CC(O)(c1ccccc1)C1CCCC1)CCO (configuration not stated) | 3.68% (inactive)
Cn1c(CCn2ccccc2=O)nc2cc(NC(=O)COc3ccccc3)ccc21 | 0.17% (inactive)
CCCC(=O)N1CCCC(c2nc(-c3cccc(OC)c3)no2)C1 (configuration not stated) | -8.11% (inactive)
COc1ccc(N2CCN(C(=O)c3ccc(Oc4ccc(C(F)(F)F)cn4)cc3)CC2)cc1 | 10.5% (inactive)
O=C(c1ccc(Oc2ccc(C(F)(F)F)cn2)cc1)N1CCN(c2ccccc2)CC1 | 46.7% (inactive)
Cc1ccc(S(=O)(=O)N2CCCCC2)cc1NC(=O)COC(=O)c1ccccc1F | -3.82% (inactive)
CCOc1ccc(NC(=O)CN(C)C(=O)c2c(-c3ccccc3Cl)noc2C)cc1OCC | 1.46% (inactive)
COc1ccccc1-n1cnnc1SCC(=O)Nc1cc(C)on1 | -1.02% (inactive)
COC(=O)c1c(C(=O)OC)c2n(c1C)CCC2 | -2.13% (inactive)
Cc1cc(C)c2ccc(C(=O)O)nc2c1O | -5.39% (inactive)
Cc1cc(C)c2ccc(N)nc2c1O | -11.8% (inactive)

SMILES | inhibition
CCOc1ccc2[nH]cc(C(=O)N3CCN(CC)CC3)c(=O)c2c1 | 5.18% (inactive)
Cc1cccc(-c2noc(CCC(=O)Nc3ccc(C(N)=O)cc3)n2)c1 | 4.71% (inactive)
COc1ccc(-c2noc(CCCC(=O)Nc3ccc(C(N)=O)cc3)n2)cc1 | -3.01% (inactive)
Cc1ccc(C)c(S(=O)(=O)N2CCN(C(=O)CCc3c[nH]c4ccccc34)CC2)c1 | -3.94% (inactive)
CSc1nsc(/C=C/Nc2ccc(F)cc2F)c1C#N | 7.19% (inactive)
CSc1nsc(/C=C/Nc2ccc(C)cc2)c1C#N | 18.6% (inactive)
O=c1c2cnn(-c3ccccc3)c2ncn1Cc1cccc(Cl)c1 | 0.84% (inactive)
O=C(COc1ccccc1)Nc1ncccn1 | -7.9% (inactive)
NNC(=O)COc1cccc(Oc2ccccc2)c1 | 7.98% (inactive)
Cc1ccc2c(c1)C1(OCCCO1)C(=O)N2CC#N | -7.17% (inactive)
Cc1nc(CSc2ccc(Cl)cc2)cc(N2CCOCC2)n1 | 0.76% (inactive)
O=S(=O)(Cc1cc(N2CCOCC2)nc(-c2ccccn2)n1)c1ccccc1 | 5.9% (inactive)
COc1c(C)cc(C(=O)C2CCCN(C(=O)c3cc(C)n(C)n3)C2)cc1C (configuration not stated) | 5.63% (inactive)
CCOC(=O)c1c(NC(=O)/C=C\C(=O)O)sc(C)c1-c1ccccc1 | -6.71% (inactive)
CCOC(=O)c1c(NC(=O)CCN2CCOCC2)sc(C)c1-c1ccccc1 | 3.54% (inactive)
COc1cc(/C=N/c2oc(C)c(C)c2C#N)cc(Br)c1O | 12% (inactive)
COCCN(C(=O)COC(=O)CCC(=O)c1ccc(Cl)cc1)c1c(N)n(Cc2ccccc2)c(=O)[nH]c1=O | -11.3% (inactive)
Cc1csc(NC(=O)CSc2ccc(-c3ccccc3)nn2)n1 | 1.71% (inactive)
Cc1cc(NC(=O)CSc2ccc(-c3ccccc3)nn2)no1 | -8.31% (inactive)
COCCNC(=O)c1noc2c1CCc1cc(OC)ccc1-2 | 3.34% (inactive)
O=C(Nc1ccc(C(F)(F)F)cc1)c1ccc(NC(=O)C2CCCO2)cc1 (configuration not stated) | -5.77% (inactive)
Cc1cccc2sc(NNC(=O)C3=COCCO3)nc12 | 2.71% (inactive)
CCOC(=O)N1CCN(C(=O)c2cccc(S(=O)(=O)Nc3ccc(Br)cc3)c2)CC1 | 8.88% (inactive)

SMILES | inhibition
CC(NCC(O)COc1ccc2ccccc2c1)c1ccccc1 (configuration not stated) | 9.15% (inactive)
CCOC(=O)c1nn(-c2ccc(C)cc2)c(=O)cc1OCC(=O)Nc1ccc(OC)cc1 | 8.61% (inactive)
COC(=O)C(C)n1nc(C)n(-c2ccc(C)cc2)c1=O (configuration not stated) | -0.27% (inactive)
Cc1cc(NC(=O)c2cncc(Br)c2)ccc1NC(=O)c1cc2ccccc2o1 | 6.1% (inactive)
CCC(=O)Nc1ccc(NC(=O)c2ccc3ccccc3c2)cc1 | -4.7% (inactive)
O=S1(=O)CCOC[C@H](c2ccccc2)N1Cc1ccccc1F | 1.26% (inactive)
CNC(C)C#Cc1ccc2c(=O)c3ccccc3oc2c1 (configuration not stated) | 30% (inactive)
CNC(C)C#Cc1ccc2c(=O)c3cc(C)c(C)cc3oc2c1 (configuration not stated) | 1.51% (inactive)
CC(C)(C)OC(=O)C[C@@H]1C/C=C\C[C@@H](CC(=O)N(CCO)Cc2ccccc2)C(=O)NC[C@@H](c2ccccc2)OC1=O | 4.78% (inactive)
CCCCN(C(=O)CC1CCCC1)c1c(N)n(CCCC)c(=O)[nH]c1=O | -14.4% (inactive)
O=C(NCC1CCCO1)C1c2ccccc2Oc2ccccc21 (configuration not stated) | -7.07% (inactive)
Cc1ccc(N(CC(=O)N2CCc3ccccc3C2)S(C)(=O)=O)cc1 | -1.47% (inactive)
COc1c(Cl)cnn(-c2ccccc2)c1=O | 6.51% (inactive)
COc1cc(Cl)nn(-c2ccccc2)c1=O | -13.2% (inactive)
Cn1c(=O)cc(OCC(=O)NCCCN2CCN(c3cccc(Cl)c3)CC2)c2ccccc21 | 1.78% (inactive)
C=CCNc1nc(C(=O)OCC(=O)c2ccc(F)cc2)cs1 | -9.37% (inactive)
CCN(C(=O)Cc1c(C(=O)O)n(C)c2ccccc12)c1cc(OC)ccc1OC | -7.09% (inactive)
C/C=C(\C)C(=O)Nc1cccc(C2=NOC3(C2)C[C@@H](C(N)=O)N(C(=O)c2cc([N+](=O)[O-])cc([N+](=O)[O-])c2C)C3)c1 (some centres not stated) | -8.05% (inactive)
C/C=C(/C)C(=O)Nc1cccc(C2=NOC3(C2)C[C@H](C(N)=O)N(C(=O)c2ccccc2)C3)c1 (some centres not stated) | -2.03% (inactive)
COc1ccc(N2CC(C(=O)N3CCN(Cc4ccc5c(c4)OCO5)CC3)CC2=O)cc1 (configuration not stated) | -6.83% (inactive)
COc1ccc(/C=C2\CCCC3C2=NN(C(=O)CSc2ncn[nH]2)C3c2ccc(OC)cc2)cc1 (configuration not stated) | 8.82% (inactive)
O=c1cc(CNc2cc(C(F)(F)F)cc(C(F)(F)F)c2)nc2sccn12 | 3.54% (inactive)
COC(=O)CN(c1ccc2c(c1)OCCO2)S(=O)(=O)c1ccccc1 | -5.06% (inactive)
